The record followed here is PubChem BioAssay (NCATS).

Experiment [1] can be described thus: qHTS profiling of the MIPE4 collection as inhibitors of Plasmodium falciparum (DD2) proliferation (AID 743345; call rule not given here). Particulars: P. falciparum Dd2 in erythrocytes, SYBR Green DNA, 72 h; at 28.5 µM (top of the series) unless noted. In outline: (§1)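 Erythrocytes infected with P. falciparum (0.3% parasitemia, 2.5% hematocrit) incubated with compounds 72 h at 37 C, 5% CO2. Lysis with saponin/Triton buffer containing SYBR Green I, overnight at room temperature in the dark; DNA fluorescence (485/535 nm) normalised to 0.29 uM artemisinin and DMSO.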

A short description of experiment [2]: qHTS profiling of the MIPE4 collection as inhibitors of Plasmodium falciparum (DD2) proliferation (Rep 2) (AID 743346; call rule not given here). The note with it: P. falciparum Dd2 in erythrocytes, SYBR Green DNA, 72 h; at 28.5 µM (top of the series) unless noted. In outline:
as §1
(Quantitative high-throughput screening tests each substance at several concentrations.)

Experiment [3] can be described thus: qHTS profiling of the MIPE4 collection as inhibitors of Plasmodium falciparum (HB3) proliferation (AID 743347; call rule not given here;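 also: plate controls were DMSO vehicle wells for no effect and artemisinin wells for full effect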). The note with it: P. falciparum HB3 in erythrocytes, SYBR Green DNA, 72 h; at 28.5 µM (top of the series) unless noted. In outline: as §1
Experiment [4] can be described thus: High-throughput drug toxicity screening in the BPDCN cell line Gen2.2 (AID 1224824; call rule not given here;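 also: cells exposed to compounds for 48 h before reading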). Particulars: Gen2.2 BPDCN cells; at 45.8 µM (top of the series) unless noted. Summed up: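 CellTiter-Glo luminescence after 48 h compound exposure of Gen2.2 cells; percent activity set with DMSO as 100% and bortezomib (9.2 uM final) as 0%. Cells seeded at 500 per well, RPMI + 10% FBS, 37 °C.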

Experiment [5] is described as follows: High-throughput drug toxicity screening in the BPDCN cell line Cal-1 (AID 1224825; call rule not given here). The note with it: Cal-1 BPDCN cell viability, qHTS; at 45.8 µM (top of the series) unless noted. Summed up:
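Cal-1 cells, 500 per well in phenol-red-free RPMI with 10% FBS, exposed to compounds for 48 hours at 37C, 5% CO2. Viability read by CellTiter-Glo luminescence; percent activity normalized to DMSO (100%) and 9.2 uM bortezomib final (0%).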

Experiment [6] in a line: qHTS assay for measurement of the activity of small molecule inhibitors on Zika virus induced Caspase-3 activity in human iPSC derived neural progenitor cells (hNPCs) (AID 1224857). Also: nearly all actives have a fitted effect of over 65% in size. Also: potency is read from the fitted curve at half-maximal effect. Summed up: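 Human iPSC-derived neural progenitor cells pretreated 1 hr with compounds, then infected with Zika virus (2 FFU/cell) for 6 hours at 37 C. Caspase-3/7 measured by Caspase-Glo luminescence; % inhibition calculated from induction scaled to uninfected (0%) and infected (100%) wells.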

Experiment [7] can be described thus: qHTS assay for measurement of the activity of small molecule inhibitors on Zika virus induced Caspase-3 activity in human astrocytoma cells (AID 1224859).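 Also: plate controls were ZIKV-infected untreated cells for no effect and uninfected cells for full effect.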 In outline:
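SNB-19 astrocytoma cells, 250/well, pretreated 1 h with compounds, then Zika virus at 2 FFU/cell for 6 h at 37 C; Caspase-Glo 3/7 luminescence after 30 min; percent inhibition normalised to uninfected and infected controls.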

A short description of experiment [8]: qHTS Screen of the MIPE 4.0 Collection Against Ewings Sarcoma (RDES) (AID 1259252). Also: nearly all actives have a fitted effect of over 35% in size. Also: potency is read from the fitted curve at half-maximal effect. In outline:
(§2)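 Dose series incubated 48 h with cells in RPMI plus 5% FBS, glutamine and penicillin/streptomycin; cell viability then quantified via CellTiter-Glo.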

Experiment [9] is described as follows: qHTS Screen of the MIPE 4.0 Collection Against Ewings Sarcoma (TC32) (AID 1259256). Also: nearly all actives have a fitted effect of over 45% in size. Also: potency is read from the fitted curve at half-maximal effect. Summed up:
as §2

A short description of experiment [10]: qHTS assay to identify small molecule inhibitors of chordoma cells - UCH-1 (AID 1259355). Also: % is scaled to controls: 0 for no effect and ±100 for the full control effect; nearly all actives have a fitted effect of over 55% in size. In outline:
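Cells (800/well) were seeded and left overnight at 37 C, 5% CO2, then treated with drugs at 15 concentrations plus a combination mix of auranofin, camptothecin, doxorubicin, rubitecan and topotecan. Viability after 48hr was read by CellTiter-Glo luminescence.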

A short description of experiment [11]: qHTS assay to identify small molecule inhibitors of chordoma cells - UCH-2 (AID 1259356). Also: % is scaled to controls: 0 for no effect and ±100 for the full control effect.
Experiment [12] can be described thus: qHTS Screen of the MIPE 4.0 Collection Against Ewings Sarcoma (TC71) (AID 1259253). Also: nearly all actives have a fitted effect of over 40% in size. Also: potency is read from the fitted curve at half-maximal effect. Summed up:
as §2

Experiment [13] is described as follows: qHTS Screen of the MIPE 4.0 Collection Against Ewings Sarcoma (EW8) (AID 1259255). Also: nearly all actives have a fitted effect of over 35% in size. Also: potency is read from the fitted curve at half-maximal effect.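 As to viability: 100% = DMSO-treated cells and 0% = medium-only wells without cells.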 Summed up:
as §2

Experiment [14] can be described thus: P-glycoprotein substrates identified in KB-3-1 adenocarcinoma cell line, qHTS therapeutic library screen (AID 1346986). Also: nearly all actives have a fitted effect of over 60% in size. The note with it: outcome: dose series up to 44.5 µM unless noted. In outline:
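Compounds were tested in dose-response against KB-3-1 and KB-8-5-11 cells at 37 degree C for 72 h, and viability was measured by luminescence. AC50 values came from curve fitting with class-based activity calls.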

“And” between values parts separate entries of the source, which are not always exact repeats. Identical values can stand only once. Records with an inconclusive call do not appear. A structure can be active in one record and inactive in another. The source made the active and inactive calls. Unless noted, calls follow the shape of the dose curve; as a rule, active = well fitted curve in the direction sought with a large enough effect; inconclusive = small, poorly fitted or top-dose-only effect, or another doubt; inactive = no such curve, though single readings can be large; an effect the other way counts as inactive or inconclusive.

On to `NC(=O)OCC(COC(N)=O)c1ccccc1`, for which the parasite growth remaining, % of DMSO control (lower = more inhibition) in [1] is 97.8%. The parasite growth, % of control (lower = inhibition) in experiment [2] was 95.5%. The growth, % of control in experiment [3] turned out to be 63.7%. For the same compound, in experiment [4], the cell viability, % of control (lower = more cytotoxic) is 156%. For the same compound, the viability (% of control) in experiment [5] stood at 96.1%. Also, the Potency result in experiment [6], in [7], in [8] and in experiment [10] was “inactive” in each case. Besides, the Potency in [9] was 5.9 µM (active). Besides, the call in experiment [11] was inactive.

Turning to `Cc1cn([C@H]2C=C[C@@H](CO)O2)c(=O)[nH]c1=O`, the parasite growth remaining, % of DMSO control (lower = more inhibition) in [1] is 112% [at 57.5 µM]. Besides, the parasite growth, % of control (lower = inhibition) in experiment [2] came out at 140% [at 57.5 µM]. In addition, the growth, % of control in [3] turned out to be 618% [at 57.5 µM]. For the same compound, the cell viability, % of control (lower = more cytotoxic) in experiment [4] was 82.4% [at 92.2 µM]. In experiment [5], the viability (% of control) was 100% [at 92.2 µM]. The Potency entry in [6], in experiment [7], in experiment [12], in [13], in [9] and in experiment [10] was “inactive” in each case. In addition, the compound was called inactive in experiment [11]. Besides, in experiment [14], the outcome was “inactive [at 93.4 µM]”.

In the case of `COC(=O)Nc1nc2ccc(C(=O)c3cccs3)cc2[nH]1`, in [1], the parasite growth remaining, % of DMSO control (lower = more inhibition) came out at 93.5%. For the same compound, the growth, % of control in [3] came out at 80%. In addition, the cell viability, % of control (lower = more cytotoxic) in [4] was found to be 19.7%. Moreover, in [5], the viability (% of control) stood at 10.7%. For the same compound, the Potency entry in experiment [6], in experiment [7] and in experiment [9] was “inactive” each time. Besides, the figures for the Potency in [8], in experiment [12] and in experiment [13] were 0.0037 µM (active), 0.0118 µM (active) and 0.0047 µM (active), respectively. Further, the outcome in experiment [11] was inactive.

With `Clc1ccc2nsnc2c1NC1=NCCN1`, the parasite growth remaining, % of DMSO control (lower = more inhibition) in experiment [1] worked out at 98.6%. The same compound displayed a growth, % of control in experiment [3] of 67.7%. Besides, the cell viability, % of control (lower = more cytotoxic) in experiment [4] was determined as 64.1%. Moreover, the viability (% of control) in experiment [5] came to 57%. The Potency result in [6] is “inactive and 20.9 µM (active)”. In addition, the Potency result in [7], in experiment [8], in [12], in experiment [13] and in [9] was “inactive” in each case. Further, in experiment [11], the compound was called inactive.

Turning to `Cc1ccc(-c2cc(C(F)(F)F)nn2-c2ccc(S(N)(=O)=O)cc2)cc1`, the parasite growth remaining, % of DMSO control (lower = more inhibition) in experiment [1] turned out to be 64.9%. The parasite growth, % of control (lower = inhibition) in experiment [2] is 35%. The same compound gave a growth, % of control in experiment [3] of 7.95%. Besides, the cell viability, % of control (lower = more cytotoxic) in experiment [4] was determined as 250%. Further, the viability (% of control) in [5] is 90.2%. The Potency result in [6], in experiment [7] and in [10] was “inactive” in each case. Besides, the Potency in experiment [12] is 13.2 µM (active); in experiment [13] it was 20.9 µM (active); in experiment [9], 11.8 µM (active). In addition, the outcome in experiment [11] and in experiment [14] was inactive.

On to `COc1ccc(C2CNC(=O)C2)cc1OC1CCCC1` (stereo not given), for which, in experiment [1], the parasite growth remaining, % of DMSO control (lower = more inhibition) was 101%. In [2], the parasite growth, % of control (lower = inhibition) was 116%. In addition, in experiment [3], the growth, % of control is 98.4%. In addition, the cell viability, % of control (lower = more cytotoxic) in [4] was determined as 170%. Further, the viability (% of control) in experiment [5] amounted to 117%. Moreover, the Potency result in experiment [6], in experiment [7], in experiment [8], in experiment [12], in [13] and in experiment [9] was “inactive” each time. In addition, the Potency result in experiment [10] is “inactive”. For the same compound, in experiment [11], the result was inactive.

Turning to `CCOC(=O)C(C)(C)Oc1ccc(Cl)cc1`, the parasite growth remaining, % of DMSO control (lower = more inhibition) in experiment [1] was 103%. The parasite growth, % of control (lower = inhibition) in experiment [2] amounted to 78%. This compound showed a growth, % of control in experiment [3] of 104%. Also, in [4], the cell viability, % of control (lower = more cytotoxic) is 163%. Besides, the viability (% of control) in [5] turned out to be 22.1%. In addition, the Potency result in experiment [6], in [7], in experiment [8], in experiment [12], in experiment [9] and in [10] was “inactive” each time. In addition, the outcome in experiment [11] was inactive.

As to `Nc1c2c(nc3ccccc13)CCCC2`, the parasite growth remaining, % of DMSO control (lower = more inhibition) in experiment [1] amounted to 15.1%. Further, the growth, % of control in [3] amounted to 20.2%. In experiment [4], the cell viability, % of control (lower = more cytotoxic) turned out to be 131%. In [5], the viability (% of control) worked out at 101%. For the same compound, the Potency entry in experiment [6], in experiment [7] and in experiment [10] was “inactive” in each case. Moreover, the values for the Potency in experiment [8], in experiment [12] and in [13] were 26.4 µM (active), 18.7 µM (active) and 18.7 µM (active), respectively. For the same compound, the result in experiment [11] and in experiment [14] was inactive.

As for `CCOC(=O)c1ncn2c1CN(C)C(=O)c1cc(F)ccc1-2`, the cell viability, % of control (lower = more cytotoxic) in [4] was 100%. Moreover, the viability (% of control) in experiment [5] was 17.4%. Besides, the Potency entry in experiment [6], in [7], in experiment [8], in experiment [12] and in experiment [10] was “inactive” each time. Also, the Potency in experiment [9] is 13.2 µM (active). The call in experiment [11] was inactive.
